Results on 32 compounds are retold here after PubChem BioAssay (NCATS).

The target of test [1] is Ferritin light chain (Equus caballus) (UniProt P02791). In words: qHTS Validation Assay for Identification of Novel General Anesthetics (AID 2323). Note: potency is the fitted concentration of half-maximal effect. A digest of the protocol:
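10 uM horse-spleen apoferritin + 1-AMA (50% saturated, PBS); cpd pin-transferred, 10 min RT. Ex 380/Em 535 nm endpoint. Activity normalized between free 1-AMA and 1-AMA/apoferritin; 4-parameter Hill fit of concentration-response.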
A general note: Quantitative high-throughput screening tests each substance at several concentrations.

Test [2] concerns the target ATP-dependent DNA helicase Q1 (Homo sapiens) (UniProt P46063). The test is described as follows: qHTS Validation Assay for Inhibitors of RecQ-Like Dna Helicase 1 (RECQ1) (AID 2353). Note: potency is the fitted concentration of half-maximal effect. In short, it runs like this: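 RECQ1T1 50 nM; forked duplex (20 bp + 30-nt ss tails) 200 nM, ATP 2 mM final; pH 8.0, 2 mM MgCl2, 2.5 ug/ml poly(dI-dC); 15 min compound preincubation; discontinuous kinetic read over 2 h at RT.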

In test [3] the target is RecQ-like DNA helicase BLM (Homo sapiens) (UniProt P54132). In words: qHTS Validation Assay for Inhibitors of Bloom's syndrome helicase (BLM) (AID 2364). Note: potency is the fitted concentration of half-maximal effect. In short, it runs like this:
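50 nM BLM preincubated 15 min at room temperature with compound in pH 8.0 Tris buffer containing 2.5 ug/ml poly(dI-dC); started with 200 nM TAMRA/BHQ-2 forked duplex and 2 mM ATP (final). Unwinding read as TAMRA fluorescence increase, two reads 2 h apart.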

Test [4] is described as follows: Cytometric Cell-Based qHTS for Inhibitors of the mTORC1 Signaling Pathway in MEF (Tsc2-/-, p53-/-) Cells (AID 2660).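 Note: Tsc2 and p53 null MEFs carrying empty vector with compound for 24 h; percent of cells above a phospho-rpS6 to PI ratio cutoff in each well; series mostly up to about 38 µM.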 A digest of the protocol: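 Percent of cells positive for normalized phospho-S6 staining is reported, with the cutoff set from rapamycin (7.5 nM) versus DMSO wells. Tsc2-/-, p53-/- MEFs received compound for 24 hrs.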
The nature of test [5]: High Content Imaging Cell-Based qHTS for Inhibitors of the mTORC1 Signaling Pathway in MEF (Tsc2-/-, p53-/-) Cells (AID 2666).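 Note: percent of cells scored positive for phospho-rpS6 Ser235/236 immunostaining by imaging.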 Note: potency is the fitted concentration of half-maximal effect. In short, it runs like this:
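MEF Tsc2-/- p53-/- (empty vector), DMEM/10% FBS; cpd 24 h 37 °C; PFA fix, Alexa-488 p-rpS6 S235/236 Ab, Hoechst; imaged; rapamycin-defined inhibition; % positive cells/well.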

Test [6] in a line: Cytometry Cell-Based qHTS for Inhibitors of the mTORC1 Signaling Pathway in MEF cells (AID 2668).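 Note: Tsc2-/- p53-/- mouse embryonic fibroblasts stably re-expressing wild-type Tsc2; percent cells positive for phospho-rpS6 Ser235/236 relative to propidium iodide stain; series mostly up to about 38 µM.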 A digest of the protocol: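 Read-out: phospho-rpS6 Ser235/236 immunofluorescence normalized to propidium iodide intensity, scored as % active cells against a rapamycin (7.5 nM) threshold. Cells: Tsc2-/-, p53-/- MEFs stably expressing WT Tsc2, compound-treated 24 hrs at 37 degree Celsius.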

The nature of test [7]: Validation screen for small molecules that induce DNA re-replication in MCF 10A normal breast cells (AID 463097). Note: nearly all actives have a fitted effect of over 60% in size. Note: potency is the fitted concentration of half-maximal effect. In short, it runs like this:
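250 MCF 10A cells/well; compound pin-transferred; 48 hr, 37 C, 5% CO2; Hoechst 40 min; imaged 405/500-530 nm. Hits = more high-intensity nuclei.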

Test [8] can be described thus: High Content Imaging Cell-Based qHTS for Inhibitors of the mTORC1 Signaling Pathway in MEF Cells (AID 2667). Note: potency is the fitted concentration of half-maximal effect. A digest of the protocol:
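Read-out is the share of phospho-rpS6-positive cells per well, from Hoechst-normalized Alexa-488 Ser235/236 staining imaged on IN Cell. Cells: WT Tsc2-expressing Tsc2-/-, p53-/- MEFs exposed to compound for 24 hrs.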

SMILES strings stand for the structures. Results filed as inconclusive are left out. Calls of active or inactive are those of the source. Calls come from the whole dose curve; as a rule, active = well fitted curve in the direction sought with a large enough effect; inconclusive = small, poorly fitted or top-dose-only effect, or another doubt; inactive = no such curve, though single readings can be large; an effect the other way counts as inactive or inconclusive.

Sequence of RecQ-like DNA helicase BLM (Homo sapiens) (P54132 whole entry, looked up): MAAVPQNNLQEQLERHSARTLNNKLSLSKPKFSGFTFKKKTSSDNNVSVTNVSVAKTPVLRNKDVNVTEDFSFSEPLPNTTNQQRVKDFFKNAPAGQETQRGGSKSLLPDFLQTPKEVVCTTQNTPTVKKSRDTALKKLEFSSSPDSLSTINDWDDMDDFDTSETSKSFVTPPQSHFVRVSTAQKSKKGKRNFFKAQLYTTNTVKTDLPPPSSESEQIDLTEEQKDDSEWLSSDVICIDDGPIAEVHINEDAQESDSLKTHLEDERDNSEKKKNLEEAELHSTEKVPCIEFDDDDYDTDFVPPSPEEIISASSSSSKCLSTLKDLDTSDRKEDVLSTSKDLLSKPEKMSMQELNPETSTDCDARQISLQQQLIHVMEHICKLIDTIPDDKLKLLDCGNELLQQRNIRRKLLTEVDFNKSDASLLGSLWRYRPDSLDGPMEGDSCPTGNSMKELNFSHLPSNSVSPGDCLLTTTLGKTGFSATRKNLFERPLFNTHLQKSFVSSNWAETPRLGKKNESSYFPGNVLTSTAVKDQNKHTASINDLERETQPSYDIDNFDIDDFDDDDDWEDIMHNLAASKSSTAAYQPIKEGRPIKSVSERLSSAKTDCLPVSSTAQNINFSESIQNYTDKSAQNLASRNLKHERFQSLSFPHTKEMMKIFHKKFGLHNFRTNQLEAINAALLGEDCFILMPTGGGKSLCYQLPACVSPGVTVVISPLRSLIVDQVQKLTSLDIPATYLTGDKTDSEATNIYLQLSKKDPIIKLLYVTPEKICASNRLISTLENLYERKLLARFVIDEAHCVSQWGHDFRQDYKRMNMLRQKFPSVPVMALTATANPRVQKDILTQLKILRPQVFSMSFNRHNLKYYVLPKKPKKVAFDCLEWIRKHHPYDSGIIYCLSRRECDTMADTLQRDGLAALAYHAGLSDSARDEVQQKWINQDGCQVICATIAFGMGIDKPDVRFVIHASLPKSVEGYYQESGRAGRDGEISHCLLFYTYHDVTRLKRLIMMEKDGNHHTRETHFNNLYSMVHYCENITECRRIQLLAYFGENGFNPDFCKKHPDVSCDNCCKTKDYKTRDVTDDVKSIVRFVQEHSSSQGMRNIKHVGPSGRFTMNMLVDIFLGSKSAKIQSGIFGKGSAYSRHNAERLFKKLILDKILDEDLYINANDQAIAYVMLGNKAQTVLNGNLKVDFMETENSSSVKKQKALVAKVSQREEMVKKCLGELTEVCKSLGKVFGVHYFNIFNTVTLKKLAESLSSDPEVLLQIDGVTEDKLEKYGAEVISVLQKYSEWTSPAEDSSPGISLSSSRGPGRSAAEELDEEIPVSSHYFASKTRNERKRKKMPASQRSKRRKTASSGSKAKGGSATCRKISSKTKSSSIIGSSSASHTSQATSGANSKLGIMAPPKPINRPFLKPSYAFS
Sequence of Ferritin light chain (Equus caballus) (P02791 2-175 limits assumed): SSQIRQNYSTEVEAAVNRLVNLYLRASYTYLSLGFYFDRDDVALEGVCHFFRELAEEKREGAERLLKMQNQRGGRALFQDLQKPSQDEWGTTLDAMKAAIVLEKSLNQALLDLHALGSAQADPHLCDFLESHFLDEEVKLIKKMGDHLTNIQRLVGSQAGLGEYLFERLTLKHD
Sequence of ATP-dependent DNA helicase Q1 (Homo sapiens) (P46063 whole entry, looked up): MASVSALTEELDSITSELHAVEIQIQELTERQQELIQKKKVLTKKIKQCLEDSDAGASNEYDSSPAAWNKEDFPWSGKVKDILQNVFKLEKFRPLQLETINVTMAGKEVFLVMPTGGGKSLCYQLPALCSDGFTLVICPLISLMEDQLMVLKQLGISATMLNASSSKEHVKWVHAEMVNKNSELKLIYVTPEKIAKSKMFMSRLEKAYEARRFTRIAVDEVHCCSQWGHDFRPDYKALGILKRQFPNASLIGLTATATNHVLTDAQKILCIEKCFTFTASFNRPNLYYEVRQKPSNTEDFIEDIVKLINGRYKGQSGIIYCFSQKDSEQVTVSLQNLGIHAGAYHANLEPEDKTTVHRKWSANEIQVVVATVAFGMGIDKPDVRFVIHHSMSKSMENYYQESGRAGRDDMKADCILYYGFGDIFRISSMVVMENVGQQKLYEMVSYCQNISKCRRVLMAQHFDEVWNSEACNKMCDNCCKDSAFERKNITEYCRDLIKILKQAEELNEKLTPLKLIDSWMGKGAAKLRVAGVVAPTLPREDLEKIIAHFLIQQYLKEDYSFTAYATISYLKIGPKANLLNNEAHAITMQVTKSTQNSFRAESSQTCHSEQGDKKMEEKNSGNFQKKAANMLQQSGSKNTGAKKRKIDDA

As for `CC(COc1ccccc1)N(CCCl)Cc1ccccc1` (configuration not stated), the Potency result in test [1], in test [2], in test [3], in test [5], in test [6] and in test [7] was “inactive” in each case. For the same compound, the outcome in test [4] was inactive.

Consider `O=c1[nH]cc(F)c(=O)[nH]1`, for which the Potency entry in test [1], in test [2], in test [3], in test [5] and in test [7] was “inactive” throughout. Moreover, the outcome in test [4] was inactive.

As for `CCc1cccc2c3c([nH]c12)C(CC)(CC(=O)O)OCC3` (configuration not stated), the Potency entry in test [1], in test [2], in test [5], in test [8], in test [6] and in test [7] was “inactive” each time. For the same compound, the result in test [4] was inactive.

For `O=C(C1CCCCC1)N1CC(=O)N2CCc3ccccc3C2C1` (configuration not stated), the Potency entry in test [1], in test [2], in test [5], in test [8], in test [6] and in test [7] was “inactive” each time. Besides, the outcome in test [4] was inactive.

In the case of `O=C1c2c(O)ccc(O)c2C(=O)c2c(NCCNCCO)ccc(NCCNCCO)c21`, the Potency in test [1] was 17.8 µM (active); in test [2], 3.16 µM (active); in test [3], 20 µM (active). Also, in test [4], the compound was called inactive. Further, the Potency entry in test [5] and in test [7] was “inactive” each time.

Take `CC(C)NCC(O)COc1ccc(CCOCC2CC2)cc1` (configuration not stated): the Potency result in test [1], in test [2], in test [5], in test [8], in test [6] and in test [7] was “inactive” in each case. In test [4], the compound was called inactive.

Regarding `CN(C)CCC=C1c2ccccc2C=Cc2ccccc21`, the Potency result in test [1], in test [2], in test [3], in test [5] and in test [7] was “inactive” each time. The call in test [4] was inactive.

Consider `NC12CC3CC(CC(C3)C1)C2`, for which the Potency entry in test [1], in test [2], in test [5], in test [6] and in test [7] was “inactive” in each case. The outcome in test [4] was inactive.

Take `CCC1(C)CC(=O)NC1=O` (configuration not stated): the Potency result in test [1], in test [2], in test [3], in test [5], in test [6] and in test [7] was “inactive” throughout. Further, the result in test [4] was inactive.

For the compound `COc1ccc(CCN(C)CCCC(C#N)(c2ccc(OC)c(OC)c2)C(C)C)cc1OC` (configuration not stated), the Potency result in test [1], in test [2], in test [5], in test [6] and in test [7] was “inactive” in each case. Besides, the compound was called inactive in test [3] and in test [4].

Regarding `Nc1nnc(-c2cccc(Cl)c2Cl)c(N)n1`, the Potency result in test [1], in test [2], in test [5], in test [8], in test [6] and in test [7] was “inactive” in each case. Also, the compound was classed as inactive in test [4].

On to `CN1CCN2c3ccccc3Cc3ccccc3C2C1` (configuration not stated), for which the Potency result in test [1], in test [2], in test [5], in test [8], in test [6] and in test [7] was “inactive” throughout. Moreover, the result in test [4] was inactive.

For `CC(C)Cc1ccc(C(C)C(=O)O)cc1` (configuration not stated), the Potency entry in test [1], in test [2], in test [5], in test [6] and in test [7] was “inactive” in each case. Besides, the compound was called inactive in test [4].

`COc1ccc2[nH]cc(CCNC(C)=O)c2c1`: the Potency entry in test [1], in test [2], in test [5], in test [8], in test [6] and in test [7] was “inactive” in each case. The result in test [4] was inactive.

For the compound `COc1cc2nc(N3CCN(C(=O)c4ccco4)CC3)nc(N)c2cc1OC`, the Potency result in test [1], in test [2], in test [3] and in test [5] was “inactive” in each case. In test [4], the outcome was inactive. Besides, in test [7], the Potency was 15.8 µM (active).

Turning to `Cn1ccc2cc3c(cc21)CCN3C(=O)Nc1cccnc1`, the Potency entry in test [1], in test [2], in test [5], in test [8], in test [6] and in test [7] was “inactive” each time. The result in test [4] was inactive.

`Cc1cn([C@H]2C=C[C@@H](CO)O2)c(=O)[nH]c1=O`: the Potency entry in test [1], in test [2], in test [5], in test [6] and in test [7] was “inactive” throughout. Also, in test [4], the compound was called inactive.

`Cc1cc(C(C)(C)C)c(O)c(C)c1CC1=NCCN1`: the Potency result in test [1], in test [2], in test [5], in test [8], in test [6] and in test [7] was “inactive” throughout. Further, the call in test [4] was inactive.

As to `Cc1ccccc1N1C(=O)c2cc(S(N)(=O)=O)c(Cl)cc2NC1C` (configuration not stated), the Potency result in test [1], in test [2], in test [5], in test [8], in test [6] and in test [7] was “inactive” each time. Besides, in test [4], the call was inactive.

For `CC12CC3CC(C)(C1)CC(N)(C3)C2`, the Potency result in test [1], in test [2], in test [5], in test [8] and in test [7] was “inactive” in each case. Also, the compound was called inactive in test [4].

Regarding `CN1CCC(=C2c3ccccc3C=Cc3ccccc32)CC1`, the Potency result in test [1], in test [2], in test [3], in test [5] and in test [7] was “inactive” throughout. Besides, in test [4], the outcome was inactive.

Regarding `CC[N+](CC)(CC)CCOc1cccc(OCC[N+](CC)(CC)CC)c1OCC[N+](CC)(CC)CC`, the Potency result in test [1], in test [2], in test [3], in test [5], in test [6] and in test [7] was “inactive” each time. The compound was called inactive in test [4].

`COc1ccccc1N1CCN(CC(O)COc2cccc3ccccc23)CC1` (configuration not stated): the Potency entry in test [1], in test [2], in test [3] and in test [5] was “inactive” each time.

Turning to `COc1nc(C)nc(Cl)c1NC1=NCCN1`, the Potency entry in test [1], in test [2], in test [5], in test [8], in test [6] and in test [7] was “inactive” each time. Besides, the result in test [4] was inactive.

As for `Nc1ccn([C@H]2CC[C@@H](CO)O2)c(=O)n1`, the Potency entry in test [1], in test [2], in test [5], in test [8], in test [6] and in test [7] was “inactive” in each case. Besides, the compound was classed as inactive in test [4].

Take `NC(=O)NO`: the Potency result in test [1], in test [2], in test [5], in test [8], in test [6] and in test [7] was “inactive” each time. Further, the result in test [4] was inactive.

As to `Fc1ccc([C@@H]2CCNC[C@H]2COc2ccc3c(c2)OCO3)cc1`, the Potency result in test [1], in test [2], in test [3] and in test [7] was “inactive” in each case. In test [5], the Potency was 2.93 µM (active).

In the case of `CNCCCC12CCC(c3ccccc31)c1ccccc12`, the Potency entry in test [1], in test [2], in test [3], in test [5] and in test [7] was “inactive” each time. For the same compound, the Potency in test [8] was 0.521 µM (active).

For `CS(=O)(=O)Nc1ccc([N+](=O)[O-])cc1Oc1ccccc1`, the Potency entry in test [1], in test [2], in test [5], in test [6] and in test [7] was “inactive” each time. For the same compound, the call in test [4] was inactive.

Regarding `Nc1nc2c(ncn2COC(CO)CO)c(=O)[nH]1`, the Potency entry in test [1], in test [2], in test [5], in test [6] and in test [7] was “inactive” throughout. The compound was classed as inactive in test [4].

On to `CC(C)(Oc1ccc(C2CC2(Cl)Cl)cc1)C(=O)O` (configuration not stated), for which the Potency entry in test [1], in test [2], in test [5], in test [8], in test [6] and in test [7] was “inactive” each time. Also, the call in test [4] was inactive.

For `Clc1ccc(C(c2ccccc2Cl)C(Cl)Cl)cc1` (configuration not stated), the Potency entry in test [1], in test [2], in test [5], in test [8], in test [6] and in test [7] was “inactive” throughout. For the same compound, the outcome in test [4] was inactive.
